Source: PubChem
ALDH1A1 inh: inhibitors of human aldehyde dehydrogenase 1A1 | P00352 | Purified ALDH1A1, NADH fluorescence, propionaldehyde substrate | Potency, µM (titrated, usually from 75.3 µM), most hits filed as inhibitors | 220,000 tested, 7.3% active | AID 1030; active = well fitted inhibition curve with a large enough effect, not every such curve was filed as active; inconclusive = small, poorly fitted or top-dose-only effect, or another doubt; inactive = no such curve, though single readings can be large or run the other way
Target sequence (P00352 whole entry, looked up): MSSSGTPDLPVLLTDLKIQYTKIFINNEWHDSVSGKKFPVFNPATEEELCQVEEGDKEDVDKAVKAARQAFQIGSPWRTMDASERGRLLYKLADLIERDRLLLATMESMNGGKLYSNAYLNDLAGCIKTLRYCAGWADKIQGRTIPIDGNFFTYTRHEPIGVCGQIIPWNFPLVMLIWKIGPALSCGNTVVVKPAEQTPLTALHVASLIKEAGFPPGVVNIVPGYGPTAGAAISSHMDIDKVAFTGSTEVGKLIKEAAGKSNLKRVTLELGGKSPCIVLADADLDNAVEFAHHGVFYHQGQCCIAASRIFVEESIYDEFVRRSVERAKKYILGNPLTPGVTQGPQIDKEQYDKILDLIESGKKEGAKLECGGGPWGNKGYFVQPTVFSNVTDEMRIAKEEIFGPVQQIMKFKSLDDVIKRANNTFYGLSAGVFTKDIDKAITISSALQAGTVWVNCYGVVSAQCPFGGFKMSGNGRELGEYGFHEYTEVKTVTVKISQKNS
HPGD inh: blocks human HPGD enzyme activity; 150,000 tested, 4.3% active; purified HPGD, NADH fluorescence kinetic, PGE2 substrate; P15428; Potency, µM, usual class: inhibitors; active = well fitted inhibition curve with a large enough effect, not every such curve was filed as active; inconclusive = small, poorly fitted or top-dose-only effect, or another doubt; inactive = no such curve, though single readings can be large or run the other way
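NADH formation kinetics: reaction with 30 uM PGE2 and 1 mM NAD+ (final), 20 nM enzyme, Tris-HCl pH 8 with Tween 20, after 15 min compound preincubation at room temperature. Fluorescence change, last versus first of five reads.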
IMPase Li inh: membrane-permeable IMPase blocker, potentiated with lithium; CHO-M1 cells, IP1 TR-FRET (IP-One), carbachol + lithium; Potency, µM (series often up to 59.4 µM), usual class: inhibitors; 210,000 tested, 0.35% active; AID 1457;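 note: IP1 builds up when IMPase is blocked and the TR-FRET signal falls; nearly all actives have a fitted effect of over 50% in size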
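IP1 accumulation measured by competitive TR-FRET in lysed CHO-M1 cells after 30 min compound exposure at 37C, with a small lithium addition to potentiate weak responses. Hill-equation AC50 from ratio and donor-channel data.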
HttQ103 aggreg: inhibitors of mutant huntingtin aggregate formation in PC12 cells | 220,000 tested, 1.1% active | PC12 HttQ103-GFP aggregates, Acumen cytometry, 40 h | AID 1688 | Potency, µM (doses to about 46.1 µM), most hits filed as inhibitors; note: nearly all actives have a fitted effect of over 60% in size
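Read-out: GFP aggregate count by laser scanning cytometer (488 nm excitation, 500-530 nm emission, 1–25 µm objects >6 SD above background). Cells: PC12, inducible HTTex1-Q103-GFP, 100 nM tebufenozide; compounds titrated.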
IMPase cell inh: cell-permeable inhibitors of inositol monophosphatase (IMPase); CHO-M1 cells, IP1 accumulation, HTRF TR-FRET ratio; inhibition (IP1 accumulation), % at 46.1 µM; 120,000 tested, under 10 active; active = well fitted curve in the direction sought with a large enough effect in the signal ratio, not every such curve was filed as active; inconclusive = small, poorly fitted or top-dose-only effect, or a change in a side signal; inactive = no such curve, though single readings can be large or run the other way; the % refers to the signal ratio;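 note: cells stimulated with carbachol in lithium chloride buffer; higher means more IMPase inhibition seen as more IP1 and lower FRET ratio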
Target sequence (P97697 whole entry, looked up): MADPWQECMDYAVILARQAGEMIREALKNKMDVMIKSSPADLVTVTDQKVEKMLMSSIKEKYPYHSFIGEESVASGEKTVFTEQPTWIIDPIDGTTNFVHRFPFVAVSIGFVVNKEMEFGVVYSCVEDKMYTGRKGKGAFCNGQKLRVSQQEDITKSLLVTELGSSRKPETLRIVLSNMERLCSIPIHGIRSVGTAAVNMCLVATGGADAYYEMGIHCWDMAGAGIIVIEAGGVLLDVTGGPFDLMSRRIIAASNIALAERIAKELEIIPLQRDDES
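Cellular IMPase inhibition is scored as a rise in cytosolic IP1, detected by competitive TR-FRET between d2-labelled IP1 and a europium anti-IP1 antibody. M1-expressing CHO cells were stimulated with carbachol for 30 min at 37C, with lithium (50 mM LiCl) present in the buffer.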
HTT ATP protect: Huntington cell model cytoprotection by ATP luminescence | PC12 HTT-Q103 induced, cytoprotection, ATP luminescence, 40 h | 230,000 tested, 0.14% active | Potency, µM (highest dose often 56.4 µM), hits mostly activators; note: nearly all actives have a fitted effect of over 45% in size
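Readout: ATPlite luminescence (ATP level). Model: stable PC12, inducible Htt exon1 Q103-GFP. Inducer: tebufenozide, 100 nM final. Compounds: dose series. No G418 in medium.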
A number is an active result; – = inactive; ? = inconclusive; · = not tested or not shown; ! = a repeat was not active; [ ] = remark or other dose. Rows were chosen to be rich in hits. Some 9.4% of all compounds tested hit in one or more screens of this group. Unless noted, calls come from the whole dose curve; as a rule, active = well fitted curve in the direction sought with a large enough effect; inconclusive = small, poorly fitted or top-dose-only effect, or another doubt; inactive = no such curve, though single readings can be large; an effect the other way counts as inactive or inconclusive.

SMILES	ALDH1A1 inh	HPGD inh	IMPase Li inh	HttQ103 aggreg	IMPase cell inh	HTT ATP protect
CC(=O)CSc1nnc2c3ccccc3nc(C(C)(C)C)n12	3.5µM	·	–	–	·	–
CCN(Cc1ccccc1)S(=O)(=O)c1ccc2c(c1)NC(=O)CC(=O)N2	14µM	·	–	–	·	–
COc1ccc(/C=C(\C#N)C(=O)OCC(=O)NC(=O)NCCC(C)C)cc1	?	·	–	–	·	–[10 µM]
O=C(COc1ncnc2sccc12)Nc1ccc2c(c1)OCCO2	–	–	–	–	–	–
Cc1ccc(N/C=C2\C(=O)C3(C)CCC2C3(C)C)cc1C (stereo not drawn)	14µM	·	–	?	·	–
Cc1ccc(SCC2=NN(c3nc(C)cc(C)n3)C(=O)C2)cc1	–	·	–	–	·	–
COc1ccc2c(c1)C(NC(C)=O)C(=O)N2C (stereo not drawn)	–	–	–	–	–	–[0.074 µM]
Cc1cccc(Oc2ccc(NC(=O)CCC(=O)OCC(=O)c3ccc(Br)cc3)cc2)c1C	·	·	·	·	–	·
CCCN1CCC(=NNC(=O)c2ccc(Br)o2)CC1	13µM	–	–	–	–	–
COc1ccc(C(=O)OC2=C(C(=O)c3ccccc3)N(C)S(=O)(=O)c3ccccc32)cc1OC	·	·	·	·	–	·
CCN(CC)[C@@H](C)C(=O)N1c2ccccc2Sc2ccccc21	·	·	·	·	·	–[1.9 µM]
Nc1n[nH]c(=S)n1/N=C1/C(=O)Nc2ccccc21	7.9µM	·	–	–	·	·
O=C(CSc1ccccn1)Nc1nc2ccccc2s1	–	–	–	–	·	–[10 µM]
CC1N/C(=C\C(=O)c2ccccc2)N(O)C1(C)C (stereo not drawn)	–	14µM	–	–	–	–[0.074 µM]
C=CCn1c(SCC(=O)c2c(N)n(CCC)c(=O)n(C)c2=O)nc2sc(CC)cc2c1=O	–	–	–	–	–	–
COc1ncc2ncc(=O)n(CCc3ccccc3)c2n1	?	·	–	·	·	–
O=C1CCN(N=Nc2cccc(Cl)c2)N1	20µM	?	–	–	–	–
C=C(C)C(=O)OC	–	–	–	·	·	–
Cc1sc2nc(SCC(=O)NCCO)n(-c3ccccc3)c(=O)c2c1C	?	·	–	–[9.22 µM]	·	–[10 µM]
Cc1cccc(N(CC(=O)NCCSc2ccc(Cl)cc2)S(C)(=O)=O)c1C	·	·	·	·	–	·
COc1ccc(NC(=O)c2ccc3c(=O)n(-c4ccc(OC)cc4OC)c(=S)[nH]c3c2)cc1	13µM	·	–	–	·	–
CN(C)c1ccc(C2(c3ccc(N(C)C)cc3)OC(=O)c3cc(N(C)C)ccc32)cc1	?	?	–	·	·	–
COc1ccc2cc(CN(CC3CCCO3)S(=O)(=O)c3ccc(C(C)=O)cc3)c(=O)[nH]c2c1 (stereo not drawn)	?	–	–	–	–	–
C/C(=N\N1C(=O)c2ccccc2NC1c1ccco1)c1ccccc1O (stereo not drawn)	–	·	–	7.1µM	·	–
O=C(Cc1cnn(-c2ccccc2)c1)c1ccc(O)c(O)c1O	3.2µM	28µM	–	–	–	–
SMILES	ALDH1A1 inh	HPGD inh	IMPase Li inh	HttQ103 aggreg	IMPase cell inh	HTT ATP protect
CSc1cccc(NC(=O)c2c(Cl)cnn2C)c1	–	–	–	–	?	–
COc1ccc(C(C[N+](=O)[O-])c2c(-c3ccccc3)cc3ccccn23)cc1OC (stereo not drawn)	–	–	–	?	–	–
CN1CCN(C(=O)c2cc(-c3ccc(O)cc3)on2)CC1	·	·	·	·	·	–
Cc1ccc(/C=C2\SC(N3CCCC3)=NC2=O)cc1	–	·	–	–	·	–
C#CC(CC)(CC)NC(=O)NC1CCCCC1	–	·	·	–	·	–
CC(C)[C@@H](CC(=O)N[C@@H]1CCCC[C@H]1C(=O)N[C@H](CC(=O)N[C@@H](CCC(=O)O)CC(=O)O)Cc1c[nH]c2ccccc12)NC(=O)C[C@H](CO)NC(=O)[C@@H]1CNCC[C@H]1N	?	–	–	·	·	–[1.9 µM]
NC1=NC(=O)/C(=C/c2cn(CCC(=O)O)nc2-c2ccc(Cl)cc2)S1	–	12.6µM	–	–	–	–[10 µM]
CCOC(=O)N/N=C1/C[C@@H](O)[C@@H](O)[C@@H]2[C@@H]3C(=O)N([C@@H](C)c4ccccc4)C(=O)[C@H]3CC[C@H]12	–[13.5 µM]	·	·	·	·	–[10 µM]
COc1cc(-c2coc3cc(OCc4ccccc4)c(OC)c(O)c3c2=O)cc(O)c1OC	?	?	–	·	·	–
CC(C)(O)C#Cc1ccc(CN2CCN(CCc3ccccc3)C(CCO)C2)s1 (stereo not drawn)	?	·	–	–[9.22 µM]	·	–[10 µM]
CCOc1ccccc1Nc1ccc(N)cc1S(=O)(=O)O	–[13.5 µM]	–	–	·	·	–[10 µM]
CC(=O)c1ccc(NC(=O)c2c(C)nn(-c3ccccc3)c2Cl)cc1	?	·	–	–[9.22 µM]	·	–[10 µM]
N[C@H](C(=O)N[C@@H]1C(=O)N2C(C(=O)O)=C(Cl)CS[C@@H]12)c1ccccc1	11µM!	–	–	·	–	?
CC(=NCCCNC1CCCCC1)C1=C(O)CC(C)(C)CC1=O	28µM	–	–	–	–	–
CN(C)S(=O)(=O)c1cccc(-c2nnc(SCc3cc(Cl)cc4c3OCOC4)n2N)c1	25µM	7.1µM	–	–	–	–[10 µM]
CC(C)N=c1scc(-c2ccco2)n1/N=C/c1ccc(O)c(O)c1	–	31.6µM	–	?	–	–
O=C(O)c1c[nH]c2c(ccc3[nH]cc(C(=O)O)c(=O)c32)c1=O	–[13.5 µM]	–	–	·	·	–[10 µM]
CCN(CC)c1ccc(C(=O)NNC(=O)CCl)cc1	10µM	·	–	?	·	–
COc1ccccc1-c1cc(Nc2ccn[nH]2)ncn1	?	·	–	·	·	–
CCCn1c(N2CCN(CC(=O)c3c(C)n(C)c4ccccc34)CC2)nc2c1c(=O)[nH]c(=O)n2C	?	–	–	–	–	–
CCN(CC)c1ccc2cc(-c3nnc(-c4cccc(Cl)c4)o3)c(=O)oc2c1	·	·	·	·	–	·
CCCCSc1nc2c(c(=O)[nH]c(=O)n2C)n1CCc1ccccc1	2.5µM	–	–	–	–	–
COC(=O)Cn1c(=O)cnc2ccccc21	?	–	–	–	–	–
CC(C)(C)c1ccc(Oc2ccc(NC(=O)CCC(=O)OCC(=O)c3ccccc3)cc2)cc1	·	·	·	·	–	·
Cc1ccc(NC(=S)/C(=C(\[O-])c2ccc(Cl)s2)[n+]2cccc(CO)c2)cc1C	14µM	·	–	–	·	·
c1ccc(Cn2nnnc2CN2CCN(c3ncccn3)CC2)cc1	11.2µM	–	–	–	–	–[10 µM]
Cc1ccnc(NC(=S)NC(=O)/C=C/c2ccco2)c1	?	–	–	?	–	–
O=C(NC1CC1)c1cc(F)c(F)cc1Cl	–	22µM	–	–	–	–
